Source: PubChem BioAssay AID1220 (Sanford-Burnham Center for Chemical Genomics, 2008)
Screen size: about 190,000 compounds; about 1,300 (0.68%) were called active. Shown is part of a subset that was picked to be rich in actives. A number with no mark means an inactive call. No stated cut-off is given here; in the data, active means inhibition above about 50%; inactive means the rest.

molecular target: Mannose-6-phosphate isomerase (Homo sapiens) (UniProt P34949); assay: human PMI inhibitors, high substrate, primary screen, biochemical, fluorescence intensity, high mannose 6-phosphate (AID 1220); conditions: recombinant PMI enzyme, coupled fluorescence intensity; at 20 µM; hits give high values
Sequence (P34949 whole entry, looked up): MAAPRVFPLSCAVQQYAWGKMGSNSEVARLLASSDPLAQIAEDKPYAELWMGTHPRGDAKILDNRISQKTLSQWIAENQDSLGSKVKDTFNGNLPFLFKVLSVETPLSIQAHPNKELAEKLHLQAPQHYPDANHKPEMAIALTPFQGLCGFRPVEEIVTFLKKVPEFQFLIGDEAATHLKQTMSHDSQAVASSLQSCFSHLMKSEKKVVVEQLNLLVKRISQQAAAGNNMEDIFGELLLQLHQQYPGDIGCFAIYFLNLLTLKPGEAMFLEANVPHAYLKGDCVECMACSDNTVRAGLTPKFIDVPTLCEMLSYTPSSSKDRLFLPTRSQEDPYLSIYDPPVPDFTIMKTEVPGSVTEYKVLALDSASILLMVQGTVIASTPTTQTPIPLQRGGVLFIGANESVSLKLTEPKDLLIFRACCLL

SMILES	inhibition
COC(=O)c1ccc(CSCC(=O)Nc2ccccc2)cc1	6.4%
Cc1[nH][nH]c(=O)c1C(c1c(C)[nH][nH]c1=O)c1cn(C)c2ccccc12	54.8% (active)
O=C(COC(=O)CCOc1ccccc1)Nc1ccc(Cl)cn1	9.2%
CCCN(CCC)CCNC(=O)CCC(=O)Nc1ccc2nc(N3CCN(C)CC3)cc(C)c2c1	42.5%
COc1ccc(-c2cc(CNC(=O)CN3CCN(C)CC3)on2)cc1	20.4%
O=[N+]([O-])c1ccc(Oc2cccc(F)c2)c2ccncc12	-0.7%
C/C(=N\NC(=O)CNc1cccc2ccccc12)c1ccc(Br)s1	52% (active)
CCc1n[nH]c(=S)n1/N=C/c1cc(Br)c(OC)cc1OC	-2.2%
COCCn1c(=O)[nH]c2cc(C(=O)NCCCN3CCN(c4ccc(F)cc4)CC3)ccc2c1=O	-12.2%
CN1CCN(CC(=O)Nc2cc(N3CCOCC3)ccc2[N+](=O)[O-])CC1	62.6% (active)
CCCC(=O)NC(c1ccco1)c1c(O)ccc2ccccc12 (stereo not given)	33.6%
COc1ccc(/C=N/NC(=O)c2cc(C)n(-c3ccccc3)c2C)cc1OC	9.5%
O=C1N/C(=C/c2ccc(N3CCOCC3)o2)C(=O)N1c1ccccc1	9%
CC1CCC2(CC1)NC(=O)N(NC(=O)CCl)C2=O (stereo not given)	-10.3%
COc1ccc(C(=O)NCc2ccc(Cl)c(Cl)c2)cc1OC	-0.1%
O=C(N/N=C/c1ccco1)C1CC1c1ccccc1 (stereo not given)	0.2%
O=C(CCNc1cccc(F)c1)c1cccc([N+](=O)[O-])c1	40.6%
O=c1c(Cl)c(N/N=C/c2ccc(Br)cc2)cnn1-c1ccccc1	4.9%
CNC(=S)Nc1ccc2nc(C)c(C)nc2c1	38%
Nn1c(SCc2ccccn2)nncc1=O	-1.6%

SMILES	inhibition
Cc1ccc(-n2c(-c3ccncc3)n[nH]c2=S)c(C)c1	3.7%
CCCCn1c(NC(=O)c2ccccc2)nc2ccccc21	-3.6%
CC1=NC(C)(C)Cc2ccccc21	11%
CC1=C(C(=O)Nc2ccccc2)C(c2ccccc2[N+](=O)[O-])NC(=O)N1 (stereo not given)	53.3% (active)
Oc1ccc(COCc2ccccc2)c2cccnc12	46.2%
COC(=O)C1=C(C)N(C)C(=O)NC1c1ccc(O)c(Cl)c1 (stereo not given)	3.8%
CC1N(C)c2cccc3cccc(c23)N1C	62.9% (active)
Clc1cccc(-c2ccc(/C=N/n3cnnc3)o2)c1Cl	1.1%
COC(=O)c1nc2cc3c(cc2c(C)c1C(=O)OC)OCO3	-5.6%
C=CCNC(=S)Nc1cccc(NC(=S)NCC=C)c1	5.5%
O=C(Nc1cccc(S(=O)(=O)Nc2ccccc2Cl)c1)c1ccc(Cl)nc1	7.3%
COc1ccc(N/C=C(\C(C)=O)c2ccc(OC)c(OC)c2)cc1OC	42.8%
CC(C)(C)c1nn(-c2ccccc2)c2nc(Cl)c(C=O)cc12	-0.4%
CC(NC(=O)COC(=O)CC(c1ccccc1)c1ccccc1)c1ccccc1 (stereo not given)	7.9%
CC(C)C(=O)NC(c1cccc([N+](=O)[O-])c1)c1c(O)ccc2ccccc12 (stereo not given)	26.6%
COc1cccc(CN2CCNC(=O)C2CC(=O)NCc2cn3ccccc3n2)c1OC (stereo not given)	7.8%
CCC(=O)Nc1cccc(NC(=O)CSc2nnc(-c3ccc(NS(C)(=O)=O)cc3)n2CC)c1	-2.3%
CCOC(=O)C1Sc2[nH]c(=O)sc2C(c2ccc(Cl)cc2)C1C(=O)OCC (stereo not given)	-88.8%
O=S(=O)(Cc1ccccc1)NCC1CCCN(Cc2ccc3nonc3c2)C1 (stereo not given)	7.4%
CCN(C(=O)COc1cccc2cccnc12)C1CCS(=O)(=O)C1 (stereo not given)	63.2% (active)

SMILES	inhibition
O=C(c1ccc(S(=O)(=O)N2CCCCC2)cc1)N1CCc2ccccc2C1	11.9%
N#CC1=C(N)C(C#N)(C#N)C(c2cccnc2)C2CC(c3ccccc3)CC=C12 (stereo not given)	47.2%
COC(=O)c1cn(C)c2ccc(S(=O)(=O)N3CCOCC3)cc2c1=O	0.8%
COc1ccc(S(=O)(=O)NCCOc2ccccc2)cc1-n1cnnn1	7.4%
COc1ccc(S(=O)(=O)N2CCN(CC(=O)Nc3ccc(F)c(F)c3)CC2)cc1	-16.5%
CCOc1cc(N2CCOCC2)c(OCC)cc1NC1=NCCCCC1	50.1% (active)
COc1ccc(N2CC(O)=C(c3nc(-c4ccc(F)cc4)cs3)C2=N)cc1Cl	-5.1%
CC1CCCN(C(C(=O)NC2CCCCC2)c2cc3c(cc2[N+](=O)[O-])OCO3)C1 (stereo not given)	41.4%
CCC(NC(C)C)C(O)c1ccc(O)c2[nH]c(=O)ccc12 (stereo not given)	11.5%
C=CCNC(=O)c1ccc2c(c1)nnn2C	3.7%
NCCN=C1NS(=O)(=O)c2ccccc21	7.4%
CCc1nnc(N/N=C/c2ccc(-c3ccc([N+](=O)[O-])cc3)o2)n1N	41.3%
CC(C)OCCCNc1ncc2c(n1)CC(c1ccc(N(C)C)cc1)CC2=O (stereo not given)	22.7%
Cc1ccc(OCC(=O)c2cc(C)n(C3CC3)c2C)c([N+](=O)[O-])n1	10.6%
Cc1ccc(NC(=O)CCC(=O)N/N=C/c2cccs2)cc1	-0.5%
O=C(CNC(=S)N(CCCN1CCOCC1)Cc1cccs1)N1CCCC1	-5%
Cc1cc(NC(=O)COc2ccccc2C)no1	-5.2%
COc1ccc(N(CC(=O)NCc2ccccc2OC)S(=O)(=O)c2ccccc2[N+](=O)[O-])c(OC)c1	-1.5%
O=C1CCCC(O)=C1C=NCc1ccccc1	-2.2%
COC(=O)C1=C(C)OC(N)=C(C#N)C1c1cccnc1 (stereo not given)	0.3%
